Here are results for 11 molecules from PubChem BioAssay (EPA / NIEHS).

Records with an inconclusive call do not appear. More than one record can exist for a structure, and the calls need not agree. Active and inactive are the calls of the source. Rule for the calls: active = hit-call score of the fitted dose curve at least 0.9, where 1 is the maximum; inconclusive = response in the unintended direction; inactive = score below 0.9.

Experiment [1] can be described thus: ACEA_AR_agonist_AUC_viability: ACEA Biosciences xCELLigence Real-Time Cell Analysis on Androgen Receptor Agonism for Viability (AID 2283775).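 For AC50: viability read 80 hours after compound addition.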 The procedure, abridged: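 22Rv1 cells; impedance growth kinetics; 8-pt 1:4 dilutions from 100 uM top final, ≤0.5% DMSO; n = 2; 80 h read; AUC viability, loss-of-signal vs DMSO.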
The nature of experiment [2]: ACEA_AR_antagonist_AUC_viability: ACEA Biosciences xCELLigence Real-Time Cell Analysis on Androgen Receptor Antagonism for Viability (AID 2283776).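 Note: 22Rv1 human prostate cancer cells growing on impedance electrode plates; hits lower the growth signal relative to DMSO meaning cytotoxicity.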 The procedure, abridged:
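Real-time electrical impedance tracks 22Rv1 proliferation after continuous compound exposure (top 100 uM final, 1:4 steps, 8 concentrations). The 80 h area-under-curve serves as the cytotoxicity readout relative to DMSO.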

Experiment [3] is described as follows: ACEA_ER_AUC_viability: ACEA Biosciences xCELLigence Real-Time Cell Analysis on Estrogen Receptor Agonism for Viability (AID 2283782).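 Note: hit means loss of impedance signal meaning reduced cell growth or viability.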 In a few lines: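 Continuous-exposure impedance cell analysis uses T-47D cells in charcoal-stripped serum, eight 1:4 dilutions topping at 100 uM final, biological duplicate. Area under the growth curve at 80 h is fitted against DMSO baseline.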

In experiment [4] the test system is frog Estrogen Receptor (ESR1), gene 398734. In words: ATG_frER1_XSP1: Attagene TRANS-FACTORIAL Multi-Species (XSP1) HepG2 Assay for frog Estrogen Receptor (ESR1) (AID 2283777). In a few lines: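 After transient transfection and 24 h compound treatment, total RNA from HepG2 cells was reverse-transcribed, amplified, FAM-labeled and resolved by capillary electrophoresis. Signal increases were fitted against DMSO controls.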

Experiment [5] deals with zebrafish Estrogen Receptor (ESR2A), gene 317734. In words: ATG_zfER2a_XSP1: Attagene TRANS-FACTORIAL Multi-Species (XSP1) HepG2 Assay for zebrafish Estrogen Receptor (ESR2A) (AID 2283778). In a few lines: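 Gain-of-signal reporter transcription readout from GAL4-UAS units in transiently transfected HepG2 cells, 24 h exposure, 3 nM 6-alpha-fluorotestosterone co-present. Detection by RT-PCR with capillary electrophoresis fluorescence.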

The target of experiment [6] is chicken Estrogen Receptor (ESR1), ESR1 (gene 396099) (UniProt P06212). In words: ATG_chERa_XSP1: Attagene TRANS-FACTORIAL Multi-Species (XSP1) HepG2 Assay for chicken Estrogen Receptor (ESR1) (AID 2283779). In a few lines:
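Gain-of-signal reporter transcription, relative to DMSO, was scored in transiently transfected HepG2 cells after a 24 h dose. Fluorescence intensity of amplified, digested reporter cDNA fragments served as the endpoint.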

The subject of experiment [7] is turtle Estrogen Receptor (ESR1), gene 101933533. In words: ATG_trERa_XSP1: Attagene TRANS-FACTORIAL Multi-Species (XSP1) HepG2 Assay for turtle Estrogen Receptor (ESR1) (AID 2283781). The procedure, abridged: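 Cell-based chimeric NR-Gal4 transactivation; HepG2; 24 h dosing; mRNA reporter detected by RT-PCR and capillary electrophoresis fluorescence.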
Experiment [8] can be described thus: STM_H9_NormalizedViability: Cytotoxicity Assessment at 120 hours in the Stemina devTOX quickPredict H9 human embryonic stem cell (hESC)-based Assay (AID 2283784). In a few lines: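 Viability endpoint: background-corrected CellTiter-Fluor RFU expressed relative to the 0.1% DMSO mean on each plate. Undifferentiated H9 cells were treated with daily re-dosing and media change, and loss of signal was fitted.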

For experiment [9], the target named is Estrogen receptor beta (Homo sapiens) (UniProt Q92731). The experiment is described as follows: ATG_hERb_XSP1: Attagene TRANS-FACTORIAL Multi-Species (XSP1) HepG2 Assay for human Estrogen Receptor (ESR2) (AID 2283788). In a few lines:
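Multiplexed trans-activation in transfected HepG2: ERβ-Gal4 reporter transcripts after 24 h treatment, detected by RT-PCR plus capillary electrophoresis.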

Experiment [10] addresses GAL4 Transcription Factor (Internal Marker), GAL4 (gene 855828) (UniProt P04386). In words: ATG_GAL4_XSP1: Attagene TRANS-FACTORIAL Multi-Species (XSP1) HepG2 Assay for GAL4 Transcription Factor (Internal Marker) (AID 2283789). The procedure, abridged:
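This background-control endpoint measures GAL4-driven reporter mRNA via RT-PCR and capillary electrophoresis of labelled fragments. Transiently transfected HepG2 cells were treated 24 h, with 3 nM 6-alpha-fluorotestosterone included, and gain-of-signal was fitted against DMSO.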

The nature of experiment [11]: ATG_M_06_XSP1: Attagene TRANS-FACTORIAL Multi-Species (XSP1) HepG2 Assay for M06 Transcription Factor (Internal Marker) (AID 2283790). The procedure, abridged:
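This background-control readout tracks M06 reporter mRNA, measured by RT-PCR and capillary electrophoresis. HepG2 cells transiently carrying the GAL4-UAS reporter panel were dosed for 24 h with 3 nM 6-alpha-fluorotestosterone added for partial AR stimulation; increases were scored relative to DMSO.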

Experiment [12] in a line: ATG_M_61_XSP1: Attagene TRANS-FACTORIAL Multi-Species (XSP1) HepG2 Assay for M61 Transcription Factor (Internal Marker) (AID 2283797). The procedure, abridged:
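Background-control readout: reporter transcripts measured by RT-PCR and capillary electrophoresis 24 h after dosing transiently transfected HepG2 multi-reporter cells, with 3 nM 6-alpha-fluorotestosterone present. Fitted in the positive direction relative to DMSO.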

Experiment [13] in a line: ATG_M_32_XSP1: Attagene TRANS-FACTORIAL Multi-Species (XSP1) HepG2 Assay for M32 Transcription Factor (Internal Marker) (AID 2283799). The procedure, abridged: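 Reporter transcripts from the M32 internal-control unit measured by RT-PCR, FAM labelling, HpaI digestion and capillary electrophoresis after 24 h compound exposure of transfected HepG2, 3 nM 6-alpha-fluorotestosterone included; DMSO baseline, positive-direction fit.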

The target in experiment [14] is Peroxisome proliferator-activated receptor gamma (Homo sapiens) (UniProt P37231). The experiment is described as follows: ATG_hPPARg_XSP1: Attagene TRANS-FACTORIAL Multi-Species (XSP1) HepG2 Assay for human Peroxisome Proliferator-activated Receptor gamma (PPARg) (AID 2283800). In a few lines:
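Reporter mRNA induction, measured by RT-PCR with capillary electrophoresis 24 h after dosing, scored as gain over DMSO. Transfected HepG2 cells express exogenous NR-Gal4 chimeras driving GAL4-UAS reporters; medium includes 3 nM 6-alpha-fluorotestosterone.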

Experiment [15] has as its system zebrafish Peroxisome Proliferator-activated Receptor gamma (PPARg), gene 557037. In words: ATG_zfPPARg_XSP1: Attagene TRANS-FACTORIAL Multi-Species (XSP1) HepG2 Assay for zebrafish Peroxisome Proliferator-activated Receptor gamma (PPARg) (AID 2283801). In a few lines:
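Trans-activation readout of chimeric zebrafish PPARg–GAL4 in transiently transfected human HepG2 cells, 24 h chemical exposure (medium includes 3 nM 6-alpha-fluorotestosterone). Reporter transcripts measured by RT-PCR and capillary electrophoresis, fitted as gain over DMSO.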

The target in experiment [16] is Estrogen receptor (Homo sapiens) (UniProt P03372). In words: ATG_hERa_XSP1: Attagene TRANS-FACTORIAL Multi-Species (XSP1) HepG2 Assay for human Estrogen Receptor (ESR1) (AID 2283780). The procedure, abridged:
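Reporter transcripts from multiplexed GAL4-UAS units driven by NR-Gal4 chimeras in transiently transfected HepG2 were measured by RT-PCR with capillary electrophoresis 24 h post-dose, with 3 nM 6-alpha-fluorotestosterone present; gain-of-signal relative to DMSO.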

Chain of Peroxisome proliferator-activated receptor gamma (Homo sapiens) (P37231 whole entry, looked up, the tested form may be a part): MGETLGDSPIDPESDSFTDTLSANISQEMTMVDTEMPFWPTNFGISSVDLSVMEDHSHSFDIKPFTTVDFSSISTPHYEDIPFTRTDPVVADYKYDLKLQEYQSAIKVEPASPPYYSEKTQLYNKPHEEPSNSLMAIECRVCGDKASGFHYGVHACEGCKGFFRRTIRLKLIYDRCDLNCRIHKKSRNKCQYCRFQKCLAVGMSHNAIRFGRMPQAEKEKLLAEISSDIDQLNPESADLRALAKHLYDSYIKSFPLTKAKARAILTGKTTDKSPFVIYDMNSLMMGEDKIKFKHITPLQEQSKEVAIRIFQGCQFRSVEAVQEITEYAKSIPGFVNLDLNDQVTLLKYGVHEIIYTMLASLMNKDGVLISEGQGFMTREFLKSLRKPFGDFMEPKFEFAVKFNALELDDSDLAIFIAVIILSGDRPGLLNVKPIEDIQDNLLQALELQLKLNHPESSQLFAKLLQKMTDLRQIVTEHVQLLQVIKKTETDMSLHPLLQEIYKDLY
Chain of chicken Estrogen Receptor (ESR1), ESR1 (gene 396099) (P06212 whole entry, looked up, the tested form may be a part): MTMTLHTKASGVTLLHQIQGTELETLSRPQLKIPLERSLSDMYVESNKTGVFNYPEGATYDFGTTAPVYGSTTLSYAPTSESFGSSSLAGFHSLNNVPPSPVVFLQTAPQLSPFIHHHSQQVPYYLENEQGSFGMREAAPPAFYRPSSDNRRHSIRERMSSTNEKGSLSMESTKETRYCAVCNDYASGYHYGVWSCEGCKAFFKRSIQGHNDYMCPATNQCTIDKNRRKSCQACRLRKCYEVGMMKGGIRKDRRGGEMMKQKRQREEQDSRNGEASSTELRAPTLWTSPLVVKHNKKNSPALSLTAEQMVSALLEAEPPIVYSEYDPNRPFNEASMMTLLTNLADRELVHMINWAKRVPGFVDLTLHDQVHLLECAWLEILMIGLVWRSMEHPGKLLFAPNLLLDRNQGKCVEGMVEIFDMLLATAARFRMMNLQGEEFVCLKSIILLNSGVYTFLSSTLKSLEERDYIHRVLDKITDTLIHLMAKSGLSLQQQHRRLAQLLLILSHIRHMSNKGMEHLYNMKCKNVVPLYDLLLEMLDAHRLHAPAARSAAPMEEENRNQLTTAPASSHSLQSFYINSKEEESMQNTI
Chain of GAL4 Transcription Factor (Internal Marker), GAL4 (gene 855828) (P04386 whole entry, looked up, the tested form may be a part): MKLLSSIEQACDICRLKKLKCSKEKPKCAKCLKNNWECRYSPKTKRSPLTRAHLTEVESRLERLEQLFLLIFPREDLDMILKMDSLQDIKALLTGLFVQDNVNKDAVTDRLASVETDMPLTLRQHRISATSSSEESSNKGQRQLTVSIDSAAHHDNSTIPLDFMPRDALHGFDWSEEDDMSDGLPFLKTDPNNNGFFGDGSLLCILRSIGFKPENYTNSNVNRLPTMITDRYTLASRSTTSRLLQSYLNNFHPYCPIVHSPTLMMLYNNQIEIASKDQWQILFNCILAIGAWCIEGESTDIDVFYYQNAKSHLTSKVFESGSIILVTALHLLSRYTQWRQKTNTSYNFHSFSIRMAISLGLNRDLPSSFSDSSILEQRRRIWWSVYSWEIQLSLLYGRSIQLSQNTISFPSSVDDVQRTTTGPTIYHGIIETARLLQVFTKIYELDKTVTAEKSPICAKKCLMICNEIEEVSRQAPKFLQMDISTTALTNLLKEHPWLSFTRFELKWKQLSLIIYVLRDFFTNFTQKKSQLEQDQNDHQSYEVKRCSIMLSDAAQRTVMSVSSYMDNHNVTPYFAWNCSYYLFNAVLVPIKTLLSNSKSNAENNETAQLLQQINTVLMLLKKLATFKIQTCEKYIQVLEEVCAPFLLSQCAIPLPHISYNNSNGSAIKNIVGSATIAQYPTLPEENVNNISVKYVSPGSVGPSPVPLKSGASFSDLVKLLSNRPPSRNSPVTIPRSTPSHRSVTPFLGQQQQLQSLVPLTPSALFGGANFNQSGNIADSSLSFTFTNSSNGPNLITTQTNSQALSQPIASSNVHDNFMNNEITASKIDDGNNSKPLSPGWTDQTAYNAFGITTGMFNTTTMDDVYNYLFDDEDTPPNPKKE
Chain of Estrogen receptor beta (Homo sapiens) (Q92731 whole entry, looked up, the tested form may be a part): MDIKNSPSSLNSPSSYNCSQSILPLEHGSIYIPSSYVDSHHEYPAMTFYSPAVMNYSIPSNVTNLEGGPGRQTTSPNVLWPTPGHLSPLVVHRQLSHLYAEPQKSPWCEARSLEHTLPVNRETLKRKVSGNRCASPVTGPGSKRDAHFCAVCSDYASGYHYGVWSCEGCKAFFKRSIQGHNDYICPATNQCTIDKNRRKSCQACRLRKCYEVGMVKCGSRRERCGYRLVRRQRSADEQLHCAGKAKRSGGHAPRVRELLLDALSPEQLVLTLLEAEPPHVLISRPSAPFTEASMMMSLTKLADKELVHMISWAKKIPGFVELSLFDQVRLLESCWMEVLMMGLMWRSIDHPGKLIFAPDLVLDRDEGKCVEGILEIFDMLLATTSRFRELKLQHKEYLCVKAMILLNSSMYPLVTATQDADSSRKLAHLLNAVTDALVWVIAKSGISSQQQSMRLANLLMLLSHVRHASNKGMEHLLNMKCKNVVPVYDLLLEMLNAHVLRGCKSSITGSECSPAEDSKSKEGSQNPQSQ
Chain of Estrogen receptor (Homo sapiens) (P03372 whole entry, looked up, the tested form may be a part): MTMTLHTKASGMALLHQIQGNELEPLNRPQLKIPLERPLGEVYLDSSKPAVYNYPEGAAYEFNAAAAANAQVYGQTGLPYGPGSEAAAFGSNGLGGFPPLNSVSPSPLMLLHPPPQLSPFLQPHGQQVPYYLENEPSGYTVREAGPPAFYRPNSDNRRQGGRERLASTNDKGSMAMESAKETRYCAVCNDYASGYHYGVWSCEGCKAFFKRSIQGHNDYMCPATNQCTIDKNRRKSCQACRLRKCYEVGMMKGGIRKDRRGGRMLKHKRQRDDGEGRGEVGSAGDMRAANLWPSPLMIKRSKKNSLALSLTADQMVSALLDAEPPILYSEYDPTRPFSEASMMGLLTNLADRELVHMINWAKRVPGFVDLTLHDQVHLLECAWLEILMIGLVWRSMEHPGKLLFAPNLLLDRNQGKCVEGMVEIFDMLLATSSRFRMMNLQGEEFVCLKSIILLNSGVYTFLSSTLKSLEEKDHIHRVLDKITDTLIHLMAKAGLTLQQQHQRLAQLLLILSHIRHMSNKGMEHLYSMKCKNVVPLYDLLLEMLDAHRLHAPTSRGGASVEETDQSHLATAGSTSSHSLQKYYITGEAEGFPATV

Regarding `N#CN`, the molecule was classed as inactive in experiment [1], in experiment [2] and in [3].

Take `CN1CSC(=S)N(C)C1`: the concentration at half-maximal activity (AC50) – broadly, the concentration at which the activity in the assay is half-maximal – in experiment [1] is 50 µM (active); in experiment [2], 31.5 µM (active); in experiment [3], 39.7 µM (active).

For `CCN(CC)C(=O)SCc1ccc(Cl)cc1`, the AC50 in experiment [1] is 62.2 µM (active); in [2] it was 65.8 µM (active); in [3], 75.9 µM (active).

Consider `COc1nn(CSP(=S)(OC)OC)c(=O)s1`, for which the figures for the AC50 in [1] and in [2] were 78.7 µM (active) and 92.6 µM (active), respectively. For the same molecule, the molecule was called inactive in experiment [3].

Take `ClC1C(Cl)C(Cl)C(Cl)C(Cl)C1Cl` (stereo not drawn): the molecule was called inactive in experiment [1], in experiment [2] and in experiment [3]. Further, the AC50 in [2] is 37.8 µM (active); in experiment [3], 60.1 µM (active).

As for `Oc1cc(Cl)ccc1Oc1ccc(Cl)cc1Cl`, the AC50 was 17.3 µM (active) in [1]; 12.9 µM (active) in experiment [2]; 4.96 µM (active) in [5]; 5.85 µM (active) in experiment [7]; 21.9 µM (active) [middle of 6 runs] in experiment [3]; 88.2 µM (active) in [8]. Also, the AC50 in experiment [14] is 9.39 µM (active). Moreover, the call in [4], in experiment [6], in experiment [9], in [10], in [11] and in experiment [12] was inactive. The outcome in [13] and in experiment [15] was inactive.

`CC[C@H](C)[C@H]1O[C@]2(C=C[C@@H]1C)C[C@@H]1C[C@@H](C/C=C(\C)[C@@H](O[C@H]3C[C@H](OC)[C@@H](O[C@H]4C[C@H](OC)[C@@H](O)[C@H](C)O4)[C@H](C)O3)[C@@H](C)/C=C/C=C3\CO[C@@H]4[C@H](O)C(C)=C[C@@H](C(=O)O1)[C@]34O)O2` (tested in a mixture with another compound): the AC50 in experiment [1] is 4.08 µM (active); in experiment [2] it was 4.93 µM (active); in [3] it was 6.89 µM (active).

For the molecule `COP(=S)(OC)Oc1ccc(SC)c(C)c1`, the molecule was classed as inactive in experiment [1], in experiment [3], in experiment [10], in experiment [11], in experiment [12] and in [13]. Moreover, the outcome in experiment [15] was inactive. Also, the half-maximal activity concentration (AC50) in experiment [2] is 33.5 µM (active); in experiment [4], 5.04 µM (active); in experiment [5] it was 45.9 µM (active); in [6], 25.6 µM (active); in experiment [16], 26.5 µM (active); in experiment [7], 26.6 µM (active). For the same molecule, the half-maximal activity concentration (AC50) in [9] is 22.2 µM (active); in experiment [14] it was 22.5 µM (active).

For `CC(C)N(C(=O)COc1nnc(C(F)(F)F)s1)c1ccc(F)cc1`, the AC50 was 21.4 µM (active) in [1] and 50 µM (active) in experiment [2].

With `CC(C)OC(=O)Nc1cccc(Cl)c1`, the AC50 is 86.1 µM (active) in experiment [1], 50 µM (active) in experiment [2] and 79.6 µM (active) in [3].

As for `O=C1c2ccccc2C(=O)N1SC(Cl)(Cl)Cl`, the AC50 in [1] is 8.53 µM (active); in [2], 19.2 µM (active). Besides, the result in experiment [3] was inactive.
